Screening data deposited in PubChem by The Scripps Research Institute Molecular Screening Center.
TTR transcr act = TTR transcription activators in neuroblastoma reporter cells, primary screen, cell-based, luminescence, SH-SY5Y, TTR promoter Gaussia luciferase; 100% = recombinant luciferase protein wells; hit rate 1.3% among 92,000; AID 1117267, 2014; activation, % at 16.7 µM;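 active means activation above the mean of all tested compounds plus 3 SD, cut at about 9.5% in these data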;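 further: cells exposed to compounds for one day before reading; 0% = median of all test compound wells on the plate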
TTR inh HuH7 = TTR promoter reporter inhibitors in hepatoma cells, counter-screen for TTR transcription activator project, cell-based, luminescence, HuH7 hepatoma | shares compounds with TTR transcr act | HuH7 TTR promoter-Gaussia luciferase reporter | inhibition, % at 16.7 µM | hit rate 4% among 1,100 | AID 1117279, 2014;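 active means average inhibition above the solvent-only control wells' mean plus 3 SD, cut at about 15% in these data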;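 further: 0% = cells with DMSO only and 100% = cells with inhibitor control FD; inhibitors lower well luminescence so higher value means more inhibition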
TTR act confirm = TTR transcription activators, retest, confirmation, cell-based, luminescence, SH-SY5Y, triplicate | shares compounds with TTR transcr act | SHSY5Y TTR promoter Gaussia luciferase; 100% = purified Lucia enzyme wells, no cells | activation, % at 16.7 µM | 1,100 tested, under 10 active;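 active means mean activation above a set limit taken from the earlier primary screen, cut at about 11% in these data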;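 further: 0% = DMSO-treated cells and 100% = recombinant Lucia luciferase without cells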
Starred values were filed as active, the others as inactive. Shown is part of a subset that was picked to be rich in hits.

SMILES	TTR transcr act	others
CCC[C@H]1[C@@H](NC(=O)c2ccc(C)cc2)CC[C@@]23CCCN2C(=O)CCC[C@@H]13	0.8
CC(C)OC(=O)N(C)C[C@@H]1OCc2cn(nn2)CCCC(=O)N([C@@H](C)CO)C[C@H]1C	2.5
OC(c1ccccc1)(c1ccccc1)c1nccn1-c1ccccc1	-1.2
Cc1noc(C)c1NC(=O)N(C)C[C@H]1OCc2cnnn2CCCC(=O)N([C@H](C)CO)C[C@H]1C	1.3
Cc1ccccc1CN1N=C(/C=C/c2ccccc2)CCC1=O	2.1
CCOC(=O)c1cc(/C(C)=N/OC(=O)c2ccc(Cl)cc2)on1	9.8*	TTR inh HuH7=-8.0;TTR act confirm=-0.5
Cc1cn([C@H]2C[C@H](O)[C@@H](CNCc3ccc(N4CCN(C)CC4)cc3F)O2)c(=O)[nH]c1=O	3.4
CCOC(=O)C1=C(c2ccccc2)NC(=O)NC1c1ccc(N(C)C)cc1 (configuration not stated)	14.0*	TTR inh HuH7=-6.7;TTR act confirm=1.0
O=C(CCc1ccccc1-c1ccccc1CCNC(=O)c1cccc(F)c1)NCc1ccccc1	-0.4
COc1ccccc1C(O)c1nccn1C (configuration not stated)	14.4*	TTR inh HuH7=-3.5;TTR act confirm=-0.5
CCOC(=O)C1=C(c2ccccc2)NC(=O)NC1c1ccc(OC)cc1 (configuration not stated)	-0.3
CC1=CC2C(C(O)CC3(C)C2CC(C)C32OCOC23COCO3)C2(C)C/C(=C\O)C(=O)C=C12 (configuration not stated)	-6.8
CC(C)(C)OC(=O)NC1CCN(c2nc(-c3ccc(Br)cc3)cs2)CC1	4.0
COc1ccc(NC(=O)CC2C(=O)NCCN2C(=O)Nc2ccc(C(F)(F)F)cc2)cc1 (configuration not stated)	-0.3
CC1CCc2[nH]c3ccc(C(=O)NCC4CCCO4)cc3c2C1 (configuration not stated)	4.7
CN(C)Cc1cc2ccccc2c2c1COC2	12.2*	TTR inh HuH7=-13.5;TTR act confirm=-0.6
CCOCc1c(C(=O)OCC(=O)NCc2ccc(F)cc2)oc2ccccc12	0.8
CC(O)(c1ccc(F)c(F)c1)c1nc(-c2ccc(Cl)cc2)cs1 (configuration not stated)	-0.4
CC(NC(=O)c1ccco1)C(=O)OCc1cccc(C(F)(F)F)c1 (configuration not stated)	11.2*	TTR inh HuH7=-10.0;TTR act confirm=0.8
CC(=O)Nc1ccc(N(C(=O)CNC(=O)c2ccco2)C(C(=O)NCc2ccco2)c2ccccc2F)cc1 (configuration not stated)	1.3
CCn1c(SCC(=O)NC2CC2)nnc1-c1ccc(F)cc1	0.2
CC(=O)c1sc(-c2ccc(F)cc2)cc1NS(=O)(=O)c1ccc(C)cc1	17.1*	TTR inh HuH7=-5.9;TTR act confirm=-0.3
O=c1cc2c(c(-c3ccccc3)n1Cc1ccccc1)[C@@H](CCO)NC2	-0.1
Cc1ccc(C(=O)N2CCCC(CCC(=O)N3CCN(c4ccccn4)CC3)C2)s1 (configuration not stated)	3.6
Cc1c(NC(=O)COC(=O)c2cccn2C)c(=O)n(-c2ccccc2)n1C	0.6
SMILES	TTR transcr act	others
O=C(NCCc1ccccc1)OCc1cn(Cc2ccc(F)cc2)nn1	-1.1
COC(=O)[C@]12C[C@H](CC(=O)N3CCOCC3)C(=O)N(Cc3ccco3)C1=C[C@H](C1CCCC1)O[C@@H]2C	1.6
COc1ccccc1NS(=O)(=O)c1cc(NC(C)=O)ccc1N1CCCCC1	-0.1
Cc1c(-c2ccccc2Cl)nc2ccccc2c1C(=O)O	0.0
CNS(=O)(=O)c1cccc(C(=O)OCC(=O)c2ccc3[nH]c(=O)[nH]c3c2)c1	0.6
CN(CC(=O)Nc1cccc(F)c1)C(=O)c1ccc(OCC2CCCO2)cc1 (configuration not stated)	-0.3
COc1ccc2oc(=O)c(-c3nnc(N)s3)cc2c1	10.3*	TTR inh HuH7=-10.0;TTR act confirm=2.1
CCN(CC(=O)Nc1ccc(NC(C)=O)cc1)C(=O)C1CC1	5.7
CCOc1ccc(NS(=O)(=O)c2ccc3[nH]c(=O)oc3c2)cc1	1.7
C[C@@H]1CN([C@@H](C)CO)C(=O)CCCn2cc(nn2)CO[C@H]1CN(C)S(=O)(=O)c1cccc(C#N)c1	-1.5
COc1cc(Br)c(C(C)NC(=O)c2cccc(Br)c2)cc1OC (configuration not stated)	-1.3
COC(=O)[C@]12C[C@H](CC(=O)NCc3cccs3)C(=O)N(Cc3cccc4ccccc34)C1=C[C@H](C(C)(C)C)O[C@@H]2C	-0.4
O=C(CSc1ncccc1C(=O)O)c1ccc2ccccc2c1	11.5*	TTR inh HuH7=-16.9;TTR act confirm=0.8
Cc1ccc(OCC(O)CN2CCN(c3ccccn3)CC2)c(C)c1 (configuration not stated)	-3.9
O=C(NCCc1ccc(Cl)cc1)c1ccc(CS(=O)Cc2ccccc2Cl)o1 (configuration not stated)	15.1*	TTR inh HuH7=0.7;TTR act confirm=-0.2
CC1(c2nnnn2C2CCCCC2)CSCC(=O)N1CCc1ccc(O)cc1 (configuration not stated)	-0.7
CC(=O)c1ccc(Nc2cc(C)nc3ncnn23)cc1	1.6
CCN(CC)S(=O)(=O)c1ccc(N2CCOCC2)c(NC(=O)Cc2ccc(Cl)cc2)c1	-3.2
O=C(COC(=O)c1ccc2ccccc2c1O)Nc1ccccc1	0.3
Cc1ccccc1NC(=O)[C@@H]1CCCN1S(=O)(=O)c1cccc2cccnc12	-2.0
